Laboratory results from PubChem BioAssay (EPA / NIEHS).
Results filed as inconclusive are left out. The source made the active and inactive calls. How the source made its calls, unless noted: active means hit-call score of the fitted dose curve at least 0.9, where 1 is the maximum; inconclusive means response in the unintended direction; inactive means score below 0.9.

Tests used:
[1] = ATG_TAL_CIS: Attagene CIS-FACTORIAL HepG2 Assay for human TAL Basal Promoter (AID 2282966; active means hit-call score of the fitted dose curve at least 0.9, where 1 is the maximum; inactive means score below 0.9;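 further: background control endpoint measuring basal TAL promoter reporter mRNA not a specific factor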); conditions: HepG2 Attagene cis-factorial TAL promoter reporter; actives raise or lower the signal
Outline: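 In this cell-based multiplex, HepG2 liver cells bearing cis-promoter reporter constructs are dosed for 24 hours. Total RNA is reverse-transcribed and amplified, labelled fragments are sized by capillary electrophoresis, and signal changes are fitted bidirectionally versus DMSO.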

[2] = ATG_TGFb_CIS: Attagene CIS-FACTORIAL HepG2 Assay for human Transforming Growth Factor (TGF) (AID 2282967; active means hit-call score of the fitted dose curve at least 0.9, where 1 is the maximum; inactive means score below 0.9); conditions: HepG2 Attagene CIS TGFb reporter, mRNA transcription; actives raise or lower the signal
Outline: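 Multiplexed cis-reporter HepG2 system, 24 h treatment; mRNA induction read by fluorescence after RT-PCR and CE; DMSO negative control, bidirectional curve fitting.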

[3] = molecular target: Steroid hormone receptor ERR1 (Homo sapiens) (UniProt P11474); assay: ATG_ERRa_TRANS: Attagene TRANS-FACTORIAL HepG2 Assay for human Estrogen-Related Receptor alpha (ERRa) (AID 2282971); conditions: HepG2 Attagene TRANS reporter, ERRa transactivation
Outline: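 Transfected HepG2, 24 h dosing, ERRa-Gal4 chimera driving GAL4-UAS reporter. Readout: reporter mRNA via RT-PCR plus capillary electrophoresis (fluorescence). Positive direction vs DMSO control.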

[4] = molecular target: X-box-binding protein 1 (Homo sapiens) (UniProt P17861); assay: ATG_Xbp1_CIS: Attagene CIS-FACTORIAL HepG2 Assay for human X-box Binding Protein 1 (XBP1) (AID 2282972; active means hit-call score of the fitted dose curve at least 0.9, where 1 is the maximum; inactive means score below 0.9); conditions: HepG2 XBP1 cis-element reporter, Attagene multiplex; actives raise or lower the signal
Sequence of X-box-binding protein 1 (Homo sapiens) (P17861 whole entry, looked up, the tested form may be a part): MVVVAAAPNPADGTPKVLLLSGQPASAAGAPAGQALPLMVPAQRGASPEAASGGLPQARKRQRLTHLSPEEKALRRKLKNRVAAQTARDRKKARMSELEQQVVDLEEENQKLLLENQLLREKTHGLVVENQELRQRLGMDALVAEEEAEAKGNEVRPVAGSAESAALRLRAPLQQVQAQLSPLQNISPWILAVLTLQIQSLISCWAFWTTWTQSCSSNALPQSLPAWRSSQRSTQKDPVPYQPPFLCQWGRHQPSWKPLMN
Outline: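 Fluorescence-labelled cDNA fragments from reporter transcripts, separated by capillary electrophoresis, give the signal. Source: HepG2 cells transfected with promoter-driven reporter units, harvested 24 h post-dose. DMSO served as reference for bidirectional curve fitting.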

[5] = ATG_M_19_TRANS: Attagene TRANS-FACTORIAL HepG2 Assay for M19 Transcription Factor (Internal Marker) (AID 2282974); conditions: HepG2 Attagene TRANS-FACTORIAL M19 internal marker reporter
Outline: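 Transfected HepG2 (GAL4-UAS MRTUs), 24 h compound, TriZol RNA, DNase-treated RT, reporter PCR, FAM label, HpaI digest, CE fluorescence; gain vs DMSO.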

[6] = molecular target: Estrogen-related receptor gamma (Homo sapiens) (UniProt P62508); assay: ATG_ERRg_TRANS: Attagene TRANS-FACTORIAL HepG2 Assay for human Estrogen-Related Receptor gamma (ERRg) (AID 2282977); conditions: HepG2 Attagene TRANS reporter, ERRg transactivation;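 further: hits increase reporter signal over DMSO so potencies reflect activators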
Sequence of Estrogen-related receptor gamma (Homo sapiens) (P62508 whole entry, looked up, the tested form may be a part): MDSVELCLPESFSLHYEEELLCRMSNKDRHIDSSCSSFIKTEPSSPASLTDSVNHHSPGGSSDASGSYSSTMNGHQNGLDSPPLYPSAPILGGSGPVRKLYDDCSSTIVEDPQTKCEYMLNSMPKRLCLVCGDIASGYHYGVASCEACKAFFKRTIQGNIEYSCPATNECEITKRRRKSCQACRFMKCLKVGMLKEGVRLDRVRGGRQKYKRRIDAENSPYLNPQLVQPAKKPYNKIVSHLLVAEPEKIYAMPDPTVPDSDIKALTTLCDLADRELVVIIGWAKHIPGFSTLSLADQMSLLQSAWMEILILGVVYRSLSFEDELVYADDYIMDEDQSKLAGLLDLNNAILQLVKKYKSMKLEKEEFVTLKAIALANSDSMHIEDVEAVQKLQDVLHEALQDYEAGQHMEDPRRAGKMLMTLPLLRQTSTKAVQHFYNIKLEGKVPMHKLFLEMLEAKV
Outline: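 Transfect HepG2 with multiple GAL4-UAS reporter transcription units; dose chemicals 24 h; isolate RNA, reverse-transcribe with oligo(dT), PCR-amplify, label with 6-FAM, digest with HpaI; size fragments by capillary electrophoresis. DMSO serves as negative control.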

[7] = molecular target: Bile acid receptor (Homo sapiens) (UniProt Q96RI1); assay: ATG_FXR_TRANS: Attagene TRANS-FACTORIAL HepG2 Assay for Farnesoid X Receptor (FXR) (AID 2282979); conditions: HepG2 Attagene TRANS FXR-GAL4 reporter transcription;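 further: hits raise reporter mRNA above DMSO so AC50 marks FXR activation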
Sequence of Bile acid receptor (Homo sapiens) (Q96RI1 whole entry, looked up, the tested form may be a part): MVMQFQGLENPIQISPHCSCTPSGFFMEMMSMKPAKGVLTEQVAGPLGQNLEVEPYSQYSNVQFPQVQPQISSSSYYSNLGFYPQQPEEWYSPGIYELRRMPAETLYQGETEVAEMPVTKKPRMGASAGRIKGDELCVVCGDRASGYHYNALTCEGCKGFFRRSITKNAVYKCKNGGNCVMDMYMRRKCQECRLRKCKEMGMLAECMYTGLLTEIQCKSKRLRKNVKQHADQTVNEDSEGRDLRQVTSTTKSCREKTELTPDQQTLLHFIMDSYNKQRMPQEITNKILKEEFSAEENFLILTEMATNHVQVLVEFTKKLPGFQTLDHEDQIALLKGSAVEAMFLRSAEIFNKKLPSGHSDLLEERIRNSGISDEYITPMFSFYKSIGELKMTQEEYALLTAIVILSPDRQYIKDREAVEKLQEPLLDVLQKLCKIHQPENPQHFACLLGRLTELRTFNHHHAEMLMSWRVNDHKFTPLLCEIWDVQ
Outline: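 Read-out: fluorescent reporter transcripts quantified by capillary electrophoresis after RT-PCR of total RNA. Source cells were HepG2 transiently carrying chimeric NR-GAL4 plus GAL4-UAS reporter units, dosed 24 h. Activity fitted upward relative to DMSO baseline.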

[8] = molecular target: Oxysterols receptor LXR-alpha (Homo sapiens) (UniProt Q13133); assay: ATG_LXRa_TRANS: Attagene TRANS-FACTORIAL HepG2 Assay for human Liver X Receptor alpha (LXRa) (AID 2282980); conditions: HepG2 Attagene TRANS reporter, LXRa transactivation
Sequence of Oxysterols receptor LXR-alpha (Homo sapiens) (Q13133 whole entry, looked up, the tested form may be a part): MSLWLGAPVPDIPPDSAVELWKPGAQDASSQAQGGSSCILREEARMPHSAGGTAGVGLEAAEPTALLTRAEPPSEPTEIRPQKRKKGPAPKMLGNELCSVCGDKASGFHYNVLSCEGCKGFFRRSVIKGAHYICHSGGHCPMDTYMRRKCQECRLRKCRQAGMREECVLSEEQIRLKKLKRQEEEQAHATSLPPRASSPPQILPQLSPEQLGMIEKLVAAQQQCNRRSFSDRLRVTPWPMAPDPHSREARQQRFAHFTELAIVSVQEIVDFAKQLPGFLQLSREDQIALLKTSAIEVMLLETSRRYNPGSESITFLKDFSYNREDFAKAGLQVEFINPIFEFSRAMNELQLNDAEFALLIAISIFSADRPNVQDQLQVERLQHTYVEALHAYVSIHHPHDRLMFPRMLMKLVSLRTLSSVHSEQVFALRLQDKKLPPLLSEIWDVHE
Outline: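 Read-out: reporter transcript levels by RT-PCR plus capillary electrophoresis, fluorescence intensity. Transiently transfected HepG2, exogenous NR-GAL4 chimera, GAL4-UAS reporters; 24 h compound exposure. Activity = increase over DMSO negative control.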

[9] = molecular target: Oxysterols receptor LXR-beta (Homo sapiens) (UniProt P55055); assay: ATG_LXRb_TRANS: Attagene TRANS-FACTORIAL HepG2 Assay for human Liver X Receptor beta (LXRb) (AID 2282981); conditions: HepG2 Attagene TRANS GAL4-LXRb reporter, mRNA
Sequence of Oxysterols receptor LXR-beta (Homo sapiens) (P55055 whole entry, looked up, the tested form may be a part): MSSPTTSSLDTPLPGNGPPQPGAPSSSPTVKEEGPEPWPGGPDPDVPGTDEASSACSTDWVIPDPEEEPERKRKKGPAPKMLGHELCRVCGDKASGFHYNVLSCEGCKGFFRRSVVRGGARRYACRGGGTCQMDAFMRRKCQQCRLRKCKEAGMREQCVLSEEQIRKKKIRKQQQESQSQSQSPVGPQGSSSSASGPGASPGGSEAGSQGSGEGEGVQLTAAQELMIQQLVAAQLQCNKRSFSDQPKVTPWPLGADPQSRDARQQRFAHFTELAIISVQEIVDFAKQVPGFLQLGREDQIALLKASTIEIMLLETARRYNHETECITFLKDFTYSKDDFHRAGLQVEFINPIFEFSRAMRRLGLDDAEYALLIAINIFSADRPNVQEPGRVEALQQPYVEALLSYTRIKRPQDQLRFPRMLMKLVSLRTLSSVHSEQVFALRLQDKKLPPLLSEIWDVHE
Outline: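 Transient transfection HepG2 (multiplexed RTUs, GAL4-UAS); NR-Gal4 chimera; 24 h exposure; RNA → RT-PCR → 6-FAM primer extension → HpaI → CE; increase vs DMSO.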

[10] = ATG_M_32_TRANS: Attagene TRANS-FACTORIAL HepG2 Assay for M32 Transcription Factor (Internal Marker) (AID 2282984); conditions: HepG2 Attagene TRANS M32 internal marker reporter;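 further: transcript level of a background control reporter unit measured by RT-PCR and capillary electrophoresis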
Outline: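 Measures reporter mRNA induction in human HepG2 liver cells after 24 h chemical treatment. Transcripts from transiently transfected GAL4-UAS reporter units are amplified, fluorescently labelled and sized by capillary electrophoresis; gain of signal relative to DMSO.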

[11] = molecular target: Nuclear receptor subfamily 4 group A member 2 (Homo sapiens) (UniProt P43354); assay: ATG_NURR1_TRANS: Attagene TRANS-FACTORIAL HepG2 Assay for human Nuclear Receptor Related Protein 1 (NURR1) (AID 2282985); conditions: HepG2 Attagene TRANS reporter, mRNA readout
Sequence of Nuclear receptor subfamily 4 group A member 2 (Homo sapiens) (P43354 whole entry, looked up, the tested form may be a part): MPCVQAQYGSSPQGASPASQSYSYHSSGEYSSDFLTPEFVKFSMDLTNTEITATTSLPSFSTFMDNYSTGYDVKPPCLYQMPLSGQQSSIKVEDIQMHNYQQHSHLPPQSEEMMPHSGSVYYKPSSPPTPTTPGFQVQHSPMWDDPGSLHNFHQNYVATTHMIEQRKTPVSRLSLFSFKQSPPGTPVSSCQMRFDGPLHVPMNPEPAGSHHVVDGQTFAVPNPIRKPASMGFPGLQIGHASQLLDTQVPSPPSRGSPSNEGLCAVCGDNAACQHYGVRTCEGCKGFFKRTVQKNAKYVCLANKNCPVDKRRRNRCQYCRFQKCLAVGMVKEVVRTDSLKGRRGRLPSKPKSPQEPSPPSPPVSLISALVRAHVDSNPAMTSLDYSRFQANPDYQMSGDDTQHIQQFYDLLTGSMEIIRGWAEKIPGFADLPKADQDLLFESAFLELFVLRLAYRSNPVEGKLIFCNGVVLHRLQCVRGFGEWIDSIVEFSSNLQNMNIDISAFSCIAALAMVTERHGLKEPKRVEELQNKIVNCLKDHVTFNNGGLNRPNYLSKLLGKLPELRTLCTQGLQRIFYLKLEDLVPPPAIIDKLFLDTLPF
Outline: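 Transient transfection of HepG2, human liver cells, with multiple GAL4-UAS reporter transcription units. Cells dosed 24 h, RNA isolated, reverse-transcribed, PCR-amplified, FAM-labelled, HpaI-digested, sized by capillary electrophoresis. DMSO served as negative control.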

[12] = molecular target: Transcriptional activator Myb (Homo sapiens) (UniProt P10242); assay: ATG_Myb_CIS: Attagene CIS-FACTORIAL HepG2 Assay for human Myeloblastosis (Myb) Proto-Oncogene Transcription Factor (AID 2282986; active means hit-call score of the fitted dose curve at least 0.9, where 1 is the maximum; inactive means score below 0.9); conditions: HepG2 Attagene CIS-FACTORIAL Myb reporter transcription; actives raise or lower the signal
Sequence of Transcriptional activator Myb (Homo sapiens) (P10242 whole entry, looked up): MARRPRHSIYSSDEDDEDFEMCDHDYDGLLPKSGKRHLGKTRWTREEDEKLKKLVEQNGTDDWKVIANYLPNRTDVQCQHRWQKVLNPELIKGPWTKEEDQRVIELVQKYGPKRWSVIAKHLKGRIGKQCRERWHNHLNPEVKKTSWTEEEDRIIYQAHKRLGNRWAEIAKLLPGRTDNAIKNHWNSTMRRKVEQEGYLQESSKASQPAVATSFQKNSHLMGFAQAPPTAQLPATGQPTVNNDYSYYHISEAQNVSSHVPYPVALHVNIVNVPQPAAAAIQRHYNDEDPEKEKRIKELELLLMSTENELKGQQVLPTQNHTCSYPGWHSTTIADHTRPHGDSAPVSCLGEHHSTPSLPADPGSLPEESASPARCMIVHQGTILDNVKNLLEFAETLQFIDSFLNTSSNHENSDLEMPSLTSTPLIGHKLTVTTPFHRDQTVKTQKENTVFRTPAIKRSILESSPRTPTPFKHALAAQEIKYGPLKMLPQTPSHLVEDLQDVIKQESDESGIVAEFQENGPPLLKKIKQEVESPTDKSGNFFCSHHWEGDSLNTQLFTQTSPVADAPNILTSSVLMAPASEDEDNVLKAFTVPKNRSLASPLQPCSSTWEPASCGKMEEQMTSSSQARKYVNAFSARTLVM
Outline: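 After 24 h of compound dosing, total RNA from transfected HepG2 cells is reverse-transcribed and the reporter sequences amplified, labeled and separated by capillary electrophoresis. Values come from bidirectional fitting against DMSO.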

[13] = molecular target: Nuclear respiratory factor 1 (Homo sapiens) (UniProt Q16656); assay: ATG_NRF1_CIS: Attagene CIS-FACTORIAL HepG2 Assay for human Nuclear Respiratory Factor 1 (NRF1) Orphan Gene (AID 2282987; active means hit-call score of the fitted dose curve at least 0.9, where 1 is the maximum; inactive means score below 0.9); conditions: HepG2 NRF1 cis-element reporter, Attagene multiplex; actives raise or lower the signal
Sequence of Nuclear respiratory factor 1 (Homo sapiens) (Q16656 whole entry, looked up): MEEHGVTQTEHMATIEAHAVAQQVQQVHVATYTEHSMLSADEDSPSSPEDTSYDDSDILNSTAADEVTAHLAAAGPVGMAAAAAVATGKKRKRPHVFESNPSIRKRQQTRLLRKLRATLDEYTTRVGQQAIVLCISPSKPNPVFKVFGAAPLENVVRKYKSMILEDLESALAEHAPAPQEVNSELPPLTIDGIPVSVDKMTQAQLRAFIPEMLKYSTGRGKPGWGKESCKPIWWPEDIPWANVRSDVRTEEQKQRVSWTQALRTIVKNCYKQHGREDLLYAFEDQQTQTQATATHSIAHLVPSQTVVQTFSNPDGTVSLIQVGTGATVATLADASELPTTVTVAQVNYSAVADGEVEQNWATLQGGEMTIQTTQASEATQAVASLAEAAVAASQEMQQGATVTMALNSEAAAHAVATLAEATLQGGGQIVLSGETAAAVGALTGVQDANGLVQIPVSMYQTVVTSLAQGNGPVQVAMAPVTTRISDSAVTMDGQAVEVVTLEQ
Outline: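 Measured: fluorescent reporter-specific RT-PCR products from transfected HepG2 cells, separated by capillary electrophoresis. Exposure lasted 24 h. Analysis used bidirectional curve fitting with DMSO as negative control.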

[14] = molecular target: Nuclear receptor subfamily 1 group I member 3 (Homo sapiens) (UniProt Q14994); assay: ATG_CAR_TRANS: Attagene TRANS-FACTORIAL HepG2 Assay for human Constitutive Androstane Receptor (CAR) (AID 2282969); conditions: HepG2 Attagene TRANS-FACTORIAL CAR reporter;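 further: activators raise reporter mRNA above DMSO so AC50 marks induction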
Sequence of Nuclear receptor subfamily 1 group I member 3 (Homo sapiens) (Q14994 whole entry, looked up, the tested form may be a part): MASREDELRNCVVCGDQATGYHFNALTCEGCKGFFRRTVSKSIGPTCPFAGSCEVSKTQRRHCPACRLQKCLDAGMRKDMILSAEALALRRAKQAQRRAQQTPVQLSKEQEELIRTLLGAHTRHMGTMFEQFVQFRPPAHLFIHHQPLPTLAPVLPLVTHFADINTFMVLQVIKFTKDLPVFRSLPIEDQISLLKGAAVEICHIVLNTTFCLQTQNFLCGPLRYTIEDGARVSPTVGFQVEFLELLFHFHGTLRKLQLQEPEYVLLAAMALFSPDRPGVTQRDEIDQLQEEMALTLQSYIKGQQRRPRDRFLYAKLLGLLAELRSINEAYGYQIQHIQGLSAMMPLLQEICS
Outline: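 Readout is reporter mRNA induction, quantified by fluorescent primer extension and capillary electrophoresis after RT-PCR. Cells were HepG2 transiently carrying chimeric NR-Gal4 constructs with GAL4-UAS reporters, treated for 24 h; activity scored upward from DMSO.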

[15] = ATG_GAL4_TRANS: Attagene TRANS-FACTORIAL HepG2 Assay for GAL4 (Internal Marker) (AID 2282976); conditions: HepG2 Attagene TRANS GAL4 internal marker reporter
Outline: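 RT-PCR/capillary electrophoresis readout of reporter mRNA. HepG2, transient MRTU transfection (GAL4-UAS reporters), 24 h compound exposure. Background-control endpoint, positive direction vs DMSO baseline.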

[16] = ATG_M_06_TRANS: Attagene TRANS-FACTORIAL HepG2 Assay for M06 Transcription Factor (Internal Marker) (AID 2282983); conditions: HepG2 Attagene TRANS M06 internal marker reporter
Outline: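 After a 24 h chemical treatment of transfected HepG2, RNA underwent DNase I treatment, reverse transcription and reporter-specific PCR; labelled, HpaI-digested products were sized by capillary electrophoresis. Signal increase relative to DMSO defined activity.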

[17] = molecular target: Glucocorticoid receptor (Homo sapiens) (UniProt P04150); assay: ATG_GR_TRANS: Attagene TRANS-FACTORIAL HepG2 Assay for human Glucocorticoid Receptor (GR) (AID 2282978); conditions: HepG2 Attagene TRANS GR reporter, mRNA transcription;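 further: activators score as hits since higher reporter transcript over DMSO is fitted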
Outline: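 After 24 h incubation with test chemical, transfected HepG2 cells were lysed for RNA; reporter cDNA was amplified, FAM-labelled, HpaI-digested and sized on a capillary analyser. Signal gain relative to DMSO was scored.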

[18] = molecular target: Hepatocyte nuclear factor 4-alpha (Homo sapiens) (UniProt P41235); assay: ATG_HNF4a_TRANS: Attagene TRANS-FACTORIAL HepG2 Assay for human Hepatocyte Nuclear Factor 4 alpha (HNF4a) (AID 2282982); conditions: HepG2 HNF4a transactivation reporter, mRNA readout
Sequence of Hepatocyte nuclear factor 4-alpha (Homo sapiens) (P41235 whole entry, looked up, the tested form may be a part): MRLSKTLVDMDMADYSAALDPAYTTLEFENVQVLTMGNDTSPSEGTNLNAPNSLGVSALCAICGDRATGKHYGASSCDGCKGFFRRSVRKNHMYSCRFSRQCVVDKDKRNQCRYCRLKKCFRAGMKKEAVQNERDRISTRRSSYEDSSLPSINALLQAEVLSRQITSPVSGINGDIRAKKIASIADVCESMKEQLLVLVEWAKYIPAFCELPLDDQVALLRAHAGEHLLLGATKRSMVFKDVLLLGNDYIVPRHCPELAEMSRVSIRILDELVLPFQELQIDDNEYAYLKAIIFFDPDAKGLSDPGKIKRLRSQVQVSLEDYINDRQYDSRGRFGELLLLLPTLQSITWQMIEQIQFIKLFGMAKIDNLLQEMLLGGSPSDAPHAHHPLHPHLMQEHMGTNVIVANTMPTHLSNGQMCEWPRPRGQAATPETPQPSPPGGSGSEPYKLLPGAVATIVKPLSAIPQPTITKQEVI
Outline: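 Readout is fluorescent reporter-transcript fragments resolved by capillary electrophoresis after RT-PCR from HepG2 cells dosed for 24 h. Cells carried transfected GAL4-UAS reporter constructs measuring exogenous NR-GAL4 chimera activity; DMSO served as baseline.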

Measured: outcome

IC(I)I
inactive: [1] | [2] | [3] | [4] | [5] | [6] | [7] | [8] | [9] | [10] | [11] | [12] | [13]

CC/C=C\CC/C=C/CO
inactive: [1] | [2] | [14] | [5] | [15] | [6] | [7] | [8] | [9] | [16] | [10] | [11] | [12] | [13]

CC1=CC[C@@]23C[C@@H]1C(C)(C)[C@@H]2CC[C@H]3C
inactive: [1] | [2] | [14] | [4] | [17] | [9] | [16] | [10] | [11] | [12]

Cc1cc(C)nc(NS(=O)(=O)c2ccc(N)cc2)n1
inactive: [1] | [2] | [14] | [4] | [5] | [7] | [9] | [18] | [16] | [10] | [11] | [12] | [13]

Nc1ccn([C@H]2CS[C@@H](CO)O2)c(=O)n1
inactive: [1] | [2] | [14] | [4] | [5] | [17] | [9] | [18] | [16] | [12] | [13]

CCCCCCC(=O)c1ccccc1
inactive: [1] | [2] | [14] | [4] | [5] | [7] | [12] | [13]

C[N+](C)(C)CCCCCC[N+](C)(C)C
inactive: [1] | [2] | [4] | [5] | [15] | [18] | [16] | [11] | [12] | [13]

Nc1ccc2c(O)cc(S(=O)(=O)O)cc2c1
inactive: [1] | [2] | [14] | [4] | [8] | [18] | [16] | [11] | [12] | [13]
